FMDV antiviral: foot and mouth disease virus antiviral activity; FMDV antiviral cell-based qHTS; Potency, µM (top dose mostly 57.9 µM), inactives show at the highest dose activity change, negative = inhibition, actives largely listed as inhibitors; 1.2% of 410,000 active; AID 1159524; calls by dose curve; tested in HEK293T cells; note: read-out not given here; nearly all actives have a fitted effect of over 45% in size
Marburg entry inh: inhibitors of Marburg virus binding or cell entry. AID 540276. Marburg virus pseudotyped entry inhibition, cell reporter. 1.8% of 300,000 active. Potency, µM (top dose mostly 37.8 µM), inactives show at the top dose activity change, negative = inhibition, actives largely listed as inhibitors; calls by dose curve; tested in HEK293 cells
Sm TGR inh: S. mansoni TGR enzyme inhibition; Q962Y6; 3% of 360,000 active; Potency, µM (titrated, usually from 114 µM), for inactives: at the top dose activity change, negative = inhibition, actives largely listed as inhibitors; purified TGR, DTNB reduction, TNB absorbance 405 nm; note: nearly all actives have a fitted effect of over 60% in size
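TGR 20 nM + NADPH 100 uM (dispensed conc.), cpd preinc 15 min RT; start with NADPH (500 uM addition) then DTNB (15 mM addition). Kinetic TNB absorbance, 405 nm filter. Four-parameter Hill fit across titration.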
HCV inhibitor: HCV inhibition. Huh7.5.1 HCVcc-Cre infection, luciferase reporter, 44 h. Potency, µM (doses to about 41.8 µM), for inactives: at the top dose activity change, negative = inhibition, hits mostly inhibitors. 3.4% of 340,000 active. AID 651820
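A cell-based infection assay in which seeded cells (1,000 per well) receive test compound after 4 h, are inoculated with HCVcc-Cre at approximately 0.5 moi, and are incubated 44 h before luminescence detection.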
RE007 growth inh: less growth of the S. pombe RE007 Vpr strain | S. pombe RE007 Vpr strain, BacTiter-Glo ATP luminescence, 24 h | Potency, µM (highest dose often 92.2 µM), for inactives: at the highest dose activity change, negative = less growth, hits mostly inhibitors | 0.21% of 360,000 active | AID 651644; active = well fitted falling curve with a large enough effect; inconclusive = small, poorly fitted or top-dose-only effect; inactive = no such curve, though single readings can be large or run the other way; note: nearly all actives have a fitted effect of over 50% in size
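Fission yeast strain RE007, carrying one chromosomally integrated HIV-1 vpr copy, was seeded at OD 0.01 in PMG+AL medium with 23 nL pinned compound. After 24 h at 30 °C and 99% humidity, viability was read by BacTiter-Glo luminescence.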
LASV entry inh: Lassa virus entry inhibition | Lassa virus pseudotype entry inhibition, cell reporter | Potency, µM (top dose mostly 37.9 µM), without a hit: top-dose activity change, negative = inhibition, usual class: inhibitors | 1.2% of 300,000 active | AID 540256; calls by dose curve; tested in HEK293 cells; note: nearly all actives have a fitted effect of over 50% in size
* marks the source's active call; other numbers are inactive results; ? = inconclusive; · = not tested or not shown; ! = a repeat was not active; [ ] = remark or other dose. A selection: hits, their analogues and other compounds. The true share with any hit is near 7.2%. Unless noted, calls come from the whole dose curve; as a rule, active = well fitted curve in the direction sought with a large enough effect; inconclusive = small, poorly fitted or top-dose-only effect, or another doubt; inactive = no such curve, though single readings can be large; an effect the other way counts as inactive or inconclusive. % is set by controls: 0 for no effect and ±100 for the full control effect; potency is the fitted concentration of half-maximal effect.

SMILES	FMDV antiviral	Marburg entry inh	Sm TGR inh	HCV inhibitor	RE007 growth inh	LASV entry inh
CSc1ccc(CCNC(=O)c2cccc3c2C(=O)N(C2CCCCC2)C3)cc1	-21%	·	3%	11µM*	13%	·
CCOc1cc(/C=N/NC(=O)C(=O)N/N=C/c2ccc(O)c(OCC)c2)ccc1O	-13%	-14%	-2%	9%	3%	-11%
C(=N/n1c2ccccc2c2ccccc21)/c1ccco1	-19%	-23%[46.1 µM]	?	8.9µM*	?	-2%
Cc1cc(C)c(S(=O)(=O)ON2C(=O)c3ccccc3C2=O)cc1C	25µM*	?	0.89µM*	-1%	-1%	-28%
N#Cc1ccc(C(=O)Nc2nc3ccccc3[nH]2)cc1	-4%	10µM*	2%	-2%	4%	?
CN1CCN(C(=O)C(=O)Nc2c3c(nn2-c2ccc(F)cc2)CSC3)CC1	-17%	·	-34%	·	·	5%[46.1 µM]
CCN1C(=O)[C@H]2[C@H]3CN=C(SCc4ccc(C#N)cc4)N3[C@@](C)(C(=O)OC)[C@H]2C1=O	-18%	·	·	-3%	1%	·
COc1cccc2c1C(=O)c1c(O)c3c(c(O)c1C2=O)C[C@@](O)(C(=O)CO)C[C@@H]3O[C@@H]1C[C@H](N)[C@H](O)[C@H](C)O1	-18%	·	·	·	·	·
CC1CCCC(C)N1CC(O)COC1CCC(C(C)(C)C)CC1 (stereo unspecified)	?	·	3%	13µM*	20%	·
COc1ccc(C=C(C#N)c2ccc(OC)cc2)cc1	14%	7.9µM*	·	?	5%	?
O=C(NCCc1ccccc1)c1ccc2nc(-c3ccco3)c(-c3ccco3)nc2c1	-18%	?	1.3µM*	11µM*	-19%	?
CCc1ccc2oc(-c3cc(NC(=O)c4cc(OC)c(OC)c(OC)c4)ccc3O)nc2c1	-15%	·	9%	·	·	15%[46.1 µM]
O=C(c1ccc2c(c1)OCO2)C1CCCN(Cc2ccc(F)c(F)c2)C1 (stereo unspecified)	-26%	?	5%	-28%	-11%	0%
CCN(CC)c1cc(C)c2cc(NC(=O)/C=C/c3ccccc3Cl)ccc2n1	-16%	-20%[46.1 µM]	11%	·	·	-18%[46.1 µM]
COC(=O)[C@]1(CC(C)C)N[C@H](c2ccc(-c3ccc(F)cc3)c(OC)c2)[C@@H]2C(=O)N(C)C(=O)[C@@H]21	0%	·	20µM*	?	-6%	·
CCOC(=O)C1=C(N)OC(C)=C(C#N)C1c1ccco1 (stereo unspecified)	-11%	-18%	-23%	1%	-18%	20%
CN(C)c1nc(Nc2ccccc2)nc(N(C)C)n1	-1%	3.5µM*	16%	?	-27%	22%
Cc1cc2c(c(=O)n1Cc1ccccc1)[C@H]1O[C@](c3ccsc3)(Cc3cc(C#N)ccc31)O2	·	1%[14.2 µM]	·	·	·	·
Cc1ccc(C(=O)N/N=C\c2ccc[nH]2)cc1[N+](=O)[O-]	10%	4.5µM*	-25%	4.5µM*	5%	8.9µM*
COC(=O)c1c(OCc2cccnc2)cc(=O)n2c1CCN(C(=O)c1ccc(OC)c(F)c1)CC2	-5%	·	·	·	·	·
c1ccc(CCn2nnnc2CN2CCCc3ccccc32)cc1	25%	6%	-36%	-1%	-8%	22%
O=C1CCCc2c1cc(C(=O)O)c(=O)n2-c1ccccc1	5%	5%[46.1 µM]	0%	7%	3%	5%
C=CCn1c(C)cc(C(=O)CSc2nc3ccccc3o2)c1C	-20%	13µM*	-13%	22µM*	4%	-25%
Cc1cccc(N2CCN(C(c3cccs3)c3nnnn3C(C)(C)C)CC2)c1C (stereo unspecified)	·	12µM*!	1%	-6%	-7%	?
